PubChem BioAssay (NCATS)
Inconclusive results are not listed. A call without a number means that no potency is given here. The source made the active and inactive calls. Calls come from the whole dose curve; as a rule, active = well fitted cell-killing curve with a large enough effect; inconclusive = small, poorly fitted or top-dose-only effect, or effect the other way; inactive = no such curve, though single readings can be large or run the other way.

Experiments:
[1] = Quantitative High-Throughput drug screen in 47 multiple myeloma cell lines against the NCATS MIPE library collection: KMS28BM_JCRB cell viability assay (AID 1919874); note: nearly all actives have a fitted effect of over 35% in size; note: potency is the fitted concentration of half-maximal effect
How it was run: (§1)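 Myeloma cells (500/well) treated with MIPE 4.0 compounds for 48 h at 37 °C, 5% CO2. Viability read as ATP via CellTiter-Glo luminescence after 5 min at RT; DMSO-only wells = 100%, media-only = 0% viability.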

[2] = Quantitative High-Throughput drug screen in 47 multiple myeloma cell lines against the NCATS MIPE library collection: RPMI8226_ATCC cell viability assay (AID 1919871); note: nearly all actives have a fitted effect of over 30% in size; note: potency is the fitted concentration of half-maximal effect
How it was run: as §1

[3] = Quantitative High-Throughput drug screen in 47 multiple myeloma cell lines against the NCATS MIPE library collection: OPM2_DSMZ cell viability assay (AID 1919872); note: nearly all actives have a fitted effect of over 30% in size
How it was run: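 Steps: seed 500 cells per well; pin-transfer MIPE 4.0 library; incubate 48 h at 37C, 5% CO2, humidified; add CellTiter-Glo, 5 min room temperature; read luminescence.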

[4] = Quantitative High-Throughput drug screen in 47 multiple myeloma cell lines against the NCATS MIPE library collection: KMS11_JCRBsus cell viability assay (AID 1919873); note: nearly all actives have a fitted effect of over 50% in size; note: potency is the fitted concentration of half-maximal effect
How it was run: as §1

| SMILES | Potency [1] | Potency [2] | Potency [3] | Potency [4] |
| --- | --- | --- | --- | --- |
| CO[C@@H]1[C@@H](OC(N)=O)[C@@H](O)[C@H](Oc2ccc3c(O)c(NC(=O)c4ccc(O)c(CC=C(C)C)c4)c(=O)oc3c2C)OC1(C)C | 9.35 µM (active) | – | – | – |
| COc1cccc(N(C)C(=S)Oc2ccc3c(c2)CCCC3)n1 | – | 18.7 µM (active) | inactive | 29.6 µM (active) |
| C#CCN[C@@H]1CCc2ccccc21 | inactive | 9.35 µM (active) | inactive | inactive |
| CCOC(=O)c1ccc(C#Cc2ccc3c(c2)C(C)(C)CCS3)nc1 | inactive | inactive | inactive | – |
| CCOCC(O)COc1ccc(NC(=O)CC[S+](C)C)cc1 (configuration not stated) | inactive | inactive | – | – |
| Cc1cccc(N(C)C(=S)Oc2ccc3ccccc3c2)c1 | inactive | – | inactive | – |
| Nc1nc(N)c2nc(CNc3ccc(C(=O)NC(CCC(=O)O)C(=O)O)cc3)cnc2n1 (configuration not stated) | 0.0296 µM (active) | – | – | 0.0526 µM (active) |
| CCN(C)C(=O)Oc1cccc([C@H](C)N(C)C)c1 | inactive | – | inactive | inactive |
| CN(Cc1cc(Br)cc(Br)c1N)C1CCCCC1 | – | – | inactive | inactive |
| COCCCOc1cc(C[C@@H](C[C@H](N)[C@@H](O)C[C@H](C(=O)NCC(C)(C)C(N)=O)C(C)C)C(C)C)ccc1OC | inactive | inactive | inactive | inactive |
| CC1(C)[C@H](C(=O)O)N2C(=O)C[C@H]2S1(=O)=O | inactive | inactive | inactive | inactive |
| CC(C)Cn1cnc2c(N)nc3ccccc3c21 | 14.8 µM (active) | – | inactive | – |
